Records with an inconclusive call do not appear. The source made the active and inactive calls. Unless noted, calls come from the whole dose curve; as a rule, active = well fitted curve in the direction sought with a large enough effect in the repeat runs; inconclusive = weak or mixed curves; inactive = no such curve, though single readings can be large; an effect the other way counts as inactive or inconclusive.
What was measured:
[1] = qHTS assay for small molecule agonists of the p53 signaling pathway (AID 651631; calls by dose curve; note: nearly all actives have a fitted effect of over 15% in size)
Method in brief: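 We treat p53RE-bla HCT-116 cells with compounds for 16 h at 37 °C, add LiveBLAzer B/G FRET substrate for 2 h at room temperature, and measure fluorescence intensity.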

[2] = qHTS assay for small molecule agonists of the p53 signaling pathway - cell viability (AID 651633; calls by dose curve;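 note: p53RE-bla HCT reporter cells with a stable beta-lactamase p53 reporter; series mostly up to about 83 µM; nearly all actives have a fitted effect of over 30% in size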)
Method in brief: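 Viability counter-read: CellTiter-Glo luminescence (30 min, room temperature) in the same p53RE-bla plates. These plates had been exposed to compounds for 16 h at 37 C.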

[3] = qHTS assay for small molecules that induce genotoxicity in human embryonic kidney cells expressing luciferase-tagged ATAD5 - cell viability (AID 651634; calls by dose curve; note: nearly all actives have a fitted effect of over 25% in size)
Method in brief: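 Fluorescence from CellTiter-Fluor, reporting protease activity within live cells, served as the viability read-out. HEK293T cells carrying luciferase-tagged ATAD5 had been treated with compound for 15.5 hr at 37C.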

[4] = qHTS assay for small molecule disruptors of the mitochondrial membrane potential (AID 720635)
Method in brief: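 Mitochondrial membrane potential tracked with Mito-MPS dye, red aggregates (ex 540/em 590 nm) against green monomers (ex 490/em 535 nm). Compound treatment 1 hr at 37C, dye 30 min in HepG2.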

[5] = qHTS assay to test for compound auto fluorescence at 590 nm (red) in HepG2 cells (AID 720674)
Method in brief: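 We screened compounds on adherent HepG2 cells, incubating them for an hour at 37 C in 5% CO2 before reading emission at 590 nm under 540 nm excitation; values reflect equivalence to Rose Bengal sodium fluorescence.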

[6] = qHTS assay to test for compound auto fluorescence at 535 nm (green) in HepG2 cells (AID 720675)
[7] = qHTS assay to test for compound auto fluorescence at 460 nm (blue) in HEK293 cells (AID 720678)
Method in brief: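 HEK293, 2,000 cells/well, 10% dialyzed FBS; attach 4-5 hr 37C; pin compound or DMSO; o/n 37C/5% CO2; fluorescence 405/460 nm; triamterene-equivalent units.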

[8] = qHTS assay to test for compound auto fluorescence at 590 nm (red) in HEK293 cells (AID 720679)
Method in brief: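 Intensity at 540nm excitation and 590nm emission is reported as Rose Bengal sodium-equivalent autofluorescence. Measurements followed overnight exposure (37C, 5% CO2) of HEK293 cells, 2,000 per well, to 23 nL compound.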

[9] = qHTS assay for small molecules that induce genotoxicity in human embryonic kidney cells expressing luciferase-tagged ATAD5 (AID 651632); note: nearly all actives have a fitted effect of over 15% in size
Method in brief: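 ATAD5-luc HEK293T, 2,000 cells/well; cpd or DMSO pin-transferred; 16 hr, 37C/5% CO2; Amplite 30 min RT; luminescence.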

[10] = qHTS assay for small molecule disruptors of the mitochondrial membrane potential - cell viability (AID 720634; calls by dose curve;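 note: human HepG2 liver cancer cells; series mostly up to about 83 µM; nearly all actives have a fitted effect of over 20% in size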)
Method in brief: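 Cells: HepG2, 2,000/well, attached overnight. Compound 1 hr, 37 C/5% CO2. +m-MPI dye, +CellTiter-Glo 30 min RT. Readout: luminescence (ATP).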
% is set by controls: 0 for no effect and ±100 for the full control effect.

CC1=NS(=O)(=O)c2cc(Cl)ccc2N1
inactive: Potency [1] | Potency [2] | Potency [3] | Potency [4] | outcome [5] | outcome [6] | outcome [7] | outcome [8]

Cc1ccc(-c2ncc(Cl)cc2-c2ccc(S(C)(=O)=O)cc2)cn1
inactive: Potency [9] | Potency [2] | Potency [3] | outcome [10] | Potency [4] | outcome [5] | outcome [6] | outcome [7] | outcome [8]

O=Cc1cccc(Br)c1
inactive: Potency [1] | Potency [2] | Potency [3] | outcome [10] | Potency [4] | outcome [5] | outcome [7] | outcome [8]

Cc1ccc(C(=O)c2ccccc2)cc1
inactive: Potency [1] | Potency [2] | Potency [3] | outcome [10] | outcome [5] | outcome [6] | outcome [7] | outcome [8]

CC(C)(C)C(=O)c1ccccc1
inactive: Potency [1] | Potency [2] | Potency [3] | outcome [10] | Potency [4] | outcome [5] | outcome [6] | outcome [7] | outcome [8]

CN(C)CCN(C)CCN(C)C
inactive: Potency [1] | Potency [2] | Potency [3] | outcome [10] | outcome [5] | outcome [6] | outcome [7] | outcome [8]

C=CC(C)(CCC=C(C)C)OC(=O)CC (stereo not drawn)
inactive: Potency [1] | Potency [2] | Potency [3] | outcome [10] | Potency [4] | outcome [5] | outcome [7] | outcome [8]

CO[Si](C)(OC)c1ccccc1
inactive: Potency [1] | Potency [2] | Potency [3] | outcome [5] | outcome [6] | outcome [7] | outcome [8]

Nc1ccncc1N
inactive: Potency [1] | Potency [2] | Potency [3] | outcome [10] | Potency [4] | outcome [5] | outcome [7] | outcome [8]

C=CC(=O)OCCCl
inactive: Potency [1] | Potency [2] | outcome [10] | Potency [4] | outcome [5] | outcome [6] | outcome [7] | outcome [8]

CC(C)[C@H]1CC[C@@H](C)CC1=O
inactive: Potency [1] | Potency [2] | Potency [3] | outcome [10] | outcome [5] | outcome [6] | outcome [7] | outcome [8]

CCCCCCCCCCCCCCC(=O)O
inactive: Potency [1] | Potency [2] | Potency [4] | outcome [5] | outcome [6] | outcome [7] | outcome [8]

Cc1cc(C)c(N=Nc2c(O)c(S(=O)(=O)O)cc3cc(S(=O)(=O)O)ccc23)cc1C
inactive: activation [1] -4.32% [at 8.3 µM] | activity change, negative = cytotoxicity [2] 11.3% [at 8.08 µM] | activity, negative = cytotoxicity [3] -13.8% [at 8.08 µM] | activity change, negative = cytotoxicity [10] -3.07% [at 8.08 µM] | fluorescence, relative to Rose Bengal [5] 0.0524% [at 9.17 µM] | fluorescence, % of fluorescein control [6] -0.0414% [at 9.17 µM] | fluorescence, % of triamterene [7] -0.0938% [at 9.17 µM] | fluorescence, % of fluorescent control [8] -0.166% [at 9.17 µM]

CCCO[Si](OCCC)(OCCC)OCCC
inactive: Potency [9] | Potency [2] | Potency [3] | outcome [10] | Potency [4] | outcome [5] | outcome [6] | outcome [7] | outcome [8]
